Results as given in PubChem BioAssay (Tox21).
Inconclusive results are not listed. Activity calls are given as the source filed them. Unless noted, the call rests on the fitted dose curve; in most records, active means well fitted curve in the direction sought with a large enough effect in the repeat runs; inconclusive means weak or mixed curves; inactive means no such curve, though single readings can be large; an effect the other way counts as inactive or inconclusive.

Columns and labels:
[1] = qHTS assay to identify small molecule antagonists of the androgen receptor (AR) signaling pathway using the MDA cell line in the presence of 0.5 nM R1881 - cell viability counter screen (AID 1259242); further: nearly all actives have a fitted effect of over 45% in size
In short: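 qHTS format. MDA-kb2 (MMTV-luc, AR/GR responsive) + cpd + 0.5 nM R1881 final, 16 hr 37C/0% CO2 → CellTiter-Fluor 30 min → fluorescence intensity.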

[2] = molecular target: Estrogen receptor (Homo sapiens) (UniProt P03372); experiment: qHTS assay to identify small molecule antagonists of the estrogen receptor alpha (ER-alpha) signaling pathway using the BG1 cell line in the presence of 0.1 nM 17-beta-estradiol (AID 1259244); further: nearly all actives have a fitted effect of over 50% in size
In short: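 Reporter is a stably transfected luciferase under four estrogen responsive elements in VM7Luc4E2 cells expressing native full-length ER-alpha; inhibition of 0.1 nM (final) 17beta-estradiol-driven signal over 22 h is read by luminescence.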

[3] = qHTS assay to identify small molecule HDAC inhibitors (AID 1259364);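 further: wild-type HCT-116 cells with endogenous class I/II HDAC activity; top concentration of the series differs between compounds; nearly all actives have a fitted effect of over 45% in size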
In short: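 Quantitative high-throughput format: overnight-seeded HCT-116 cells got compounds for 2 hr at 37C; HDAC-Glo I/II reagent added, 30 min RT, luminescence measured.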

[4] = qHTS assay to identify small molecule HDAC inhibitors - cell viability counter screen (AID 1259365); further: series mostly up to about 92 µM; nearly all actives have a fitted effect of over 50% in size
In short: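 Wild-type HCT-116 cells, 1,500/well, cultured overnight, then compound-treated 2 h at 37 C. Viability measured as ATP luminescence with CellTiter-Glo after 30 min at room temperature.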

[5] = qHTS assay to identify small molecule agonists of the sonic hedgehog signaling (Shh) pathway - cell viability counter screen (AID 1259366); further: nearly all actives have a fitted effect of over 50% in size
In short: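 NIH/3T3-derived Gli1-Luc reporter cells, 2,000 per well, received compound after 4 h and were treated about 23 h at 37C. Viability measured in the same wells by CellTiter-Fluor fluorescence after 1 h.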

[6] = qHTS assay to identify small molecule antagonists of the sonic hedgehog signaling (Shh) pathway - cell viability counter screen (AID 1259367); further: nearly all actives have a fitted effect of over 55% in size
In short: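 Fluorescence read-out (CellTiter-Fluor, 1 hr at 37C) taken after 23 hr compound treatment of 3T3 Gli1-Luc cells stimulated with conditioned medium. Cells were seeded at 2,000 per well and pre-incubated 4 hr.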

[7] = qHTS assay to identify small molecule agonists of the sonic hedgehog signaling (Shh) pathway (AID 1259368; calls by dose curve;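 further: NIH/3T3-derived 3T3Gli1-Luc cells carrying a stable Gli1-driven firefly luciferase reporter; series mostly up to about 92 µM; nearly all actives have a fitted effect of over 15% in size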)
In short: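 Quantitative high-throughput format using a Gli1-driven firefly luciferase reporter line derived from NIH/3T3 cells. After a 24 hr compound treatment at 37 C and 5% CO2, luminescence reported Gli1 response element activity.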

[8] = qHTS assay to identify small molecule antagonists of the sonic hedgehog signaling (Shh) pathway (AID 1259369; calls by dose curve; further: nearly all actives have a fitted effect of over 45% in size)
In short: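 Stable Gli1-Luc reporter NIH/3T3 clone; quantitative HTS in stimulated mode with conditioned medium. Luminescence measured after 24hr compound treatment at 37 C.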

[9] = qHTS assay to identify small molecule agonists of the androgen receptor (AR) signaling pathway in the presence of an antagonist - cell viability counter screen (AID 1259379);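 further: MDA-kb2 human breast cancer cells carrying an MMTV luciferase reporter; series mostly up to about 92 µM; nearly all actives have a fitted effect of over 25% in size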
In short: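 Nilutamide-containing (3.0uM final) MDA-kb2 cultures, 3,000 cells/well, were treated with compounds across 15 concentrations. After 16 hr at 37C with no CO2, cell viability was determined by CellTiter-Fluor fluorescence in the luciferase assay wells.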

[10] = qHTS assay to identify small molecule agonists of the estrogen receptor beta (ER-beta) signaling pathway - cell viability counter screen (AID 1259380); further: nearly all actives have a fitted effect of over 30% in size
In short: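 Steps: plate ER-beta-UAS-bla HEK293T cells, rest 6 hr; add compounds in DMSO; incubate 16 hr at 37C, 5% CO2; add FRET substrate 2 hr; add CellTiter-Glo, wait 30 min at room temperature; read luminescence.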

[11] = qHTS assay to identify small molecule antagonists of the estrogen receptor beta (ER-beta) signaling pathway - cell viability counter screen (AID 1259382); further: series mostly up to about 92 µM; nearly all actives have a fitted effect of over 55% in size
In short: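 Viability is scored by CellTiter-Glo luminescence (30 min, room temperature) in ER-beta-UAS-bla HEK293T wells already read for reporter fluorescence. Compound exposure lasts 16 hr at 37C alongside 1nM 17-beta-estradiol in charcoal-stripped serum medium.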

[12] = molecular target: Estrogen receptor (Homo sapiens) (UniProt P03372); experiment: qHTS assay to identify small molecule agonists of the estrogen receptor alpha (ER-alpha) signaling pathway in the presence of an antagonist (AID 1259383; calls by dose curve; further: top concentration of the series differs between compounds; nearly all actives have a fitted effect of over 15% in size)
In short: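 Readout was ERE-driven luciferase luminescence in VM7Luc4E2 cells, which express full-length ER-alpha endogenously. Compounds were tested at 15 concentrations for 22hr alongside 10.0nM ICI-182,780 (final concentration).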

[13] = qHTS assay to identify small molecule agonists or antagonists of the thyroid stimulating hormone receptor (TSHR) signaling pathway - wild type cell line counter screen (AID 1259384; calls by dose curve)
In short: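 Wild-type Hek293 cells, 800/well, 18 h at 37C, then compound with Ro20-1724 for 30 min RT. cAMP by HTRF (cAMP-d2/anti-cAMP cryptate), 1 h RT, fluorescence read. 15 concentrations, triplicates.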

[14] = qHTS assay to identify small molecule agonists of the estrogen receptor alpha (ER-alpha) signaling pathway in the presence of an antagonist - cell viability counter screen (AID 1259386);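 further: series mostly up to about 92 µM; cells exposed to compounds for 22 h at 37 °C before the viability read; nearly all actives have a fitted effect of over 30% in size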
In short: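 In this counter screen, compound effects on VM7Luc4E2 viability were tested in the presence of the antagonist ICI-182,780 at 10.0nM final. Compounds were dosed at 15 concentrations, exposure lasted 22hr, and the CellTiter-Fluor signal was read.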

[15] = molecular target: Thyrotropin receptor (Homo sapiens) (UniProt P16473); experiment: qHTS assay to identify small molecule antagonists of the thyroid stimulating hormone receptor (TSHR) signaling pathway (AID 1259385; calls by dose curve; further: nearly all actives have a fitted effect of over 20% in size)
In short: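 TSHR-HEK293 cells (800/well) plated 18 h, then compounds with Ro20-1724 and TSH at 1.5 ng/mL final, 30 min at room temperature. cAMP quantified by HTRF (cAMP-d2/anti-cAMP-cryptate, 1 h); 15 concentrations in triplicate.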

[16] = molecular target: Estrogen receptor beta (Homo sapiens) (UniProt Q92731); experiment: qHTS assay to identify small molecule agonists of the estrogen receptor beta (ER-beta) signaling pathway (AID 1259377; active means well fitted activation curve with a large enough effect in the signal ratio in the repeat runs, not every such curve was filed as active; the % refers to the signal ratio)
In short: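 ER-beta-UAS-bla HEK293T cells in medium with 2% charcoal-stripped FBS were exposed to compounds for 16 h at 37C. Beta-lactamase reporter activity was read as fluorescence after 2 h with LiveBLAzer B/G FRET substrate at room temperature.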

[17] = molecular target: Estrogen receptor beta (Homo sapiens) (UniProt Q92731); experiment: qHTS assay to identify small molecule antagonists of the estrogen receptor beta (ER-beta) signaling pathway (AID 1259378; active means well fitted inhibition curve with a large enough effect in the signal ratio in the repeat runs, not every such curve was filed as active; the % refers to the signal ratio)
In short: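 ER-beta-UAS-bla HEK293T cells in 2% charcoal-stripped FBS medium treated with compound plus 1nM final 17-beta-estradiol for 16 hr at 37C. Beta-lactamase reporter read by FRET substrate fluorescence after 2 hours at room temperature.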

Measured: Potency

Sequence of Estrogen receptor beta (Homo sapiens) (Q92731 whole entry, looked up): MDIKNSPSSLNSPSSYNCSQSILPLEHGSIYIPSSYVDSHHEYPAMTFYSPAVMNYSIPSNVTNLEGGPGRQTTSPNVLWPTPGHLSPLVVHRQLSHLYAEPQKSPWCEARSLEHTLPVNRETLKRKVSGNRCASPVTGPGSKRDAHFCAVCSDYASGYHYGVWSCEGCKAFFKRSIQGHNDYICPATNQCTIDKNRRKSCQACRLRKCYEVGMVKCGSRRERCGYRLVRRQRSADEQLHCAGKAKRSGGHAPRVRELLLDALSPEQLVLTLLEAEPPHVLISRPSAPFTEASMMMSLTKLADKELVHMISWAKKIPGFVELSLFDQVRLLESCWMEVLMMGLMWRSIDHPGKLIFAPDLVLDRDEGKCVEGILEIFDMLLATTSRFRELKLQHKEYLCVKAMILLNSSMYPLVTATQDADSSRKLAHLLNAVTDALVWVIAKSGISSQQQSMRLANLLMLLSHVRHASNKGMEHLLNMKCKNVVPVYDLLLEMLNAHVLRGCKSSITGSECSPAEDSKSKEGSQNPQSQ
Sequence of Estrogen receptor (Homo sapiens) (P03372 whole entry, looked up): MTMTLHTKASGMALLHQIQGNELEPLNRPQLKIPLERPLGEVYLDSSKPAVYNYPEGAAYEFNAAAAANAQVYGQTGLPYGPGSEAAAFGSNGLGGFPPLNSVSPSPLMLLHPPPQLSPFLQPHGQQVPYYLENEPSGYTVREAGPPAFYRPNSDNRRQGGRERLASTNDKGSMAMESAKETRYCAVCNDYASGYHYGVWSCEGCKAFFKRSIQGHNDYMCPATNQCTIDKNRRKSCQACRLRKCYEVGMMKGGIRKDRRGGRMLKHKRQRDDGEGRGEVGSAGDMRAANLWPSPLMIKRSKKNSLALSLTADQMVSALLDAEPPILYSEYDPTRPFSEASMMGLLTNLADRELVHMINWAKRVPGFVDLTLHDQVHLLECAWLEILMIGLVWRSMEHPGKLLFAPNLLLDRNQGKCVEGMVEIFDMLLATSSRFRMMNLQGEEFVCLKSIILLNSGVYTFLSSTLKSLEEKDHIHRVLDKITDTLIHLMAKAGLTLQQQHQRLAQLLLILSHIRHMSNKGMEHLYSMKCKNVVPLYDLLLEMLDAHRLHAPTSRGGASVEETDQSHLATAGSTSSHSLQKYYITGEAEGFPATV
Sequence of Thyrotropin receptor (Homo sapiens) (P16473 whole entry, looked up): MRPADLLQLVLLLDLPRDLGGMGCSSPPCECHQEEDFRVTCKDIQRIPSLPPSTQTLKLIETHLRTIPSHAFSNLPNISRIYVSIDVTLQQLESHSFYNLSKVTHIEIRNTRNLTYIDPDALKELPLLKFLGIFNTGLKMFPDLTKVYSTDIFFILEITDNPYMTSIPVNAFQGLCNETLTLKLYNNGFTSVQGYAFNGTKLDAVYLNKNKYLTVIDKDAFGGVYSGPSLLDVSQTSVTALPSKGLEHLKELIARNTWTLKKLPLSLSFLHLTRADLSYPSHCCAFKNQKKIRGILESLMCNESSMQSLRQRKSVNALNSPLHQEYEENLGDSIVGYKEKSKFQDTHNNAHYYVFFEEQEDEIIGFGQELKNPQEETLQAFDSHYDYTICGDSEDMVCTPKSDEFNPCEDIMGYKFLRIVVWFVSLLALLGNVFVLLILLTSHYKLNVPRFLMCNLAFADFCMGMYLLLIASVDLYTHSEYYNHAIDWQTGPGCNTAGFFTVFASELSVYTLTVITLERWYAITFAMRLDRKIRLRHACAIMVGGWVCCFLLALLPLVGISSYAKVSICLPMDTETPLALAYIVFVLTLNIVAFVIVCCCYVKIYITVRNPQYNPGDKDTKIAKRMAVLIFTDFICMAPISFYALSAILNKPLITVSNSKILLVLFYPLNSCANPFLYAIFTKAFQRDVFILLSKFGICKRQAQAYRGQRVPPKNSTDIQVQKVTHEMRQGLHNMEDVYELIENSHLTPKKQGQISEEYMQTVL

CCOP(=S)(OCC)Oc1nc(Cl)n(C(C)C)n1
not listed: [15] | [16] | [17]
inactive: all other assays above

COC(=O)c1ccccc1S(=O)(=O)NC(=O)N(C)c1nc(C)nc(OC)n1
not listed: [8] | [12] | [13] | [15] | [16] | [17]
inactive: all other assays above

CSc1nc(N=[N+]=[N-])nc(NC(C)C)n1
not listed: [8] | [13] | [16] | [17]
inactive: all other assays above

CCCSC(=O)Cl
not listed: [3]
inactive: all other assays above

CCOC(=O)CP(=O)(OCC)OCC
not listed: [3] | [15]
inactive: all other assays above

CCCCP(CCCC)CCCC
not listed: [8] | [10] | [15] | [16]
inactive: all other assays above

O=C(NCO)NCO
not listed: [12] | [16] | [17]
inactive: all other assays above

CCSC(=O)N(CC)C1CCCCC1
not listed: [16] | [17]
inactive: all other assays above

N#CCBr
not listed: [8] | [12] | [16]
inactive: all other assays above
